Laboratory results taken from PubChem BioAssay (NCI).
This is part of a sample that, as a whole, favours compounds with a hit. Of some 83,000 tested, about 20% had one in any assay.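 Results are percent growth after 48 hours of single-concentration exposure. 100 means growth as in untreated cells, lower positive values show inhibition; negative values down to -100 show cell death.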 Values without a mark were called inactive. Activity calls are given as the source filed them. How the source made its calls: active means growth percent below 10; inactive means the rest.

Legend:
Assay in all cases: NCI-60 one-dose screen, 48 h (100 = growth as untreated, 0 = no growth, -100 = all killed)
Conditions in all cases: 10 µM unless noted
[1] = tested on: NCI-H23 lung
[2] = tested on: NCI-H226 lung
[3] = tested on: NCI-H322M lung
[4] = tested on: HOP-62 NSCLC
[5] = tested on: NCI-H460 lung
[6] = tested on: HOP-92 NSCLC
[7] = tested on: NCI-H522 lung
[8] = tested on: A549/ATCC NSCLC
[9] = tested on: 786-0 renal
[10] = tested on: COLO 205 colon
[11] = tested on: DU-145 prostate
[12] = tested on: K-562 leukemia
[13] = tested on: MALME-3M melanoma
[14] = tested on: MDA-MB-231 breast
[15] = tested on: RXF 393 renal
[16] = tested on: SF-268 CNS
[17] = tested on: SF-295 CNS
[18] = tested on: SF-539 CNS
[19] = tested on: UACC-257 melanoma
[20] = tested on: M14 melanoma

Structure (SMILES) | growth [1] | growth [2] | growth [3] | growth [4] | growth [5] | growth [6] | growth [7] | growth [8] | growth [9] | growth [10] | growth [11] | growth [12] | growth [13] | growth [14] | growth [15] | growth [16] | growth [17] | growth [18] | growth [19] | growth [20]
O=C1c2c(c3c4ccccc4[nH]c3c3ccc4ccccc4c23)C(=O)N1CCN1CCCCC1 | 30.5% | 67.5% | 61.1% | -11.9% (active) | 4.88% (active) | 53% | 38% | 32.3% | 26% | 47% | 26.2% | -7.75% (active) | 73.9% | 75.7% | 65.7% | 39.6% | 30.4% | 46.3% | 85.4% | 30.2%
CCCCCCCCCCCCCCCCCCOc1ccccc1CC(=O)NCC[N+]1(C)CCCC1 | 55.3% | 70.5% | 67.3% | 54% | 34.8% | 22.6% | 32.8% | 50.6% | 70.2% | -6.88% (active) | 56.8% | 36.9% | 52.4% | 43.1% | 4.86% (active) | 31% | 86.5% | 82.1% | 93.2% | 65.8%
Cc1ccc2c3c(c(=O)[nH]c2c1)C1(C(C#N)=C(N)O3)c2cc(Br)ccc2-c2ccc(Br)cc21 | 6.8% (active) | -17% (active) | 16.5% | -27.5% (active) | -56.5% (active) | -10.8% (active) | -8.2% (active) | -42.4% (active) | -19.5% (active) | -51.8% (active) | -7.81% (active) | 18.8% | -47.9% (active) | -33.9% (active) | -63.6% (active) | -26.9% (active) | -68.7% (active) | -51% (active) | 71.2% | 50.6%
O=C(CSc1nc2ccc([N+](=O)[O-])cc2[nH]1)Nc1ccc(F)cc1 | 40.4% | 48.9% | 86.5% | 105% | 56.8% | -6.84% (active) | 30.1% | 58.2% | 62.7% | 68.3% | 66.8% | 42.1% | 36.3% | 80.3% | 87.8% | 68.8% | 52.1% | 79.8% | 44.5% | 59.9%
CCCCCCCCCCCCCCCCCCOc1ccccc1CC(=O)OCC[N+]1(C)CCCC1 | 8.45% (active) | 13.4% | 68.1% | 53.5% | 27.5% | 32.7% | 6.85% (active) | 23% | 57.5% | 9.44% (active) | 45.4% | 27% | 31% | 4.95% (active) | -26.3% (active) | 20.7% | 58% | 40.2% | 75.3% | 20.7%
COc1cnc2c(c1)C(=O)c1c-2n(CCCNCCO)c(=O)c2ccncc12 | 1.25% (active) | -43.9% (active) | -2.47% (active) | 9.4% (active) | -41.6% (active) | 20.8% | -30.2% (active) | 7.92% (active) | 12.3% | -15.7% (active) | 3.45% (active) | 5.84% (active) | -30.4% (active) | 6.98% (active) | -11.1% (active) | 14.8% | 6.34% (active) | -15.2% (active) | -19.3% (active) | -1.26% (active)
CCOC(=O)/C=C1\S/C(=N\Nc2cc(=O)[nH]c3ccc(Cl)cc23)N(c2ccccc2)C1=O | 90.5% | 89.6% | 98.6% | 88% | 102% | 91.7% | 79.7% | 105% | 93.8% | 65% | 96.7% | 54.1% | 92.6% | 92.2% | 77.2% | 96% | 102% | 99.6% | 95.6% | 87.3%
Cn1ccc2c3c(ccc21)CC3=O | 97% | 100% | 116% | 111% | 108% | 114% | 98.4% | 105% | 107% | 119% | 120% | 111% | 121% | 103% | 115% | 110% | 112% | 126% | 114% | 107%
